Measured values published in PubChem BioAssay.
Active and inactive are the calls of the source. Unless noted, no stated cut-off is given here; in the data, active means inhibition above about 44%; inactive means the rest.

What was measured:
[1] = biological target: Nuclear receptor coactivator 3 (Homo sapiens) (UniProt Q9Y6Q9); assay: SRC3 coactivator transcriptional activity inhibitors, confirmation, cell-based, luminescence, quadruplicate (AID 588792;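 active means mean inhibition over 43.08%, the solvent-only control mean plus 3 SD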;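 further: 0% = DMSO treated cells and 100% = gossypol at 36 µM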); conditions: HEK293 GAL4-SRC3 luciferase reporter, at 3.6 µM, stronger effect = higher value
Sequence of Nuclear receptor coactivator 3 (Homo sapiens) (Q9Y6Q9 whole entry, looked up, the tested form may be a part): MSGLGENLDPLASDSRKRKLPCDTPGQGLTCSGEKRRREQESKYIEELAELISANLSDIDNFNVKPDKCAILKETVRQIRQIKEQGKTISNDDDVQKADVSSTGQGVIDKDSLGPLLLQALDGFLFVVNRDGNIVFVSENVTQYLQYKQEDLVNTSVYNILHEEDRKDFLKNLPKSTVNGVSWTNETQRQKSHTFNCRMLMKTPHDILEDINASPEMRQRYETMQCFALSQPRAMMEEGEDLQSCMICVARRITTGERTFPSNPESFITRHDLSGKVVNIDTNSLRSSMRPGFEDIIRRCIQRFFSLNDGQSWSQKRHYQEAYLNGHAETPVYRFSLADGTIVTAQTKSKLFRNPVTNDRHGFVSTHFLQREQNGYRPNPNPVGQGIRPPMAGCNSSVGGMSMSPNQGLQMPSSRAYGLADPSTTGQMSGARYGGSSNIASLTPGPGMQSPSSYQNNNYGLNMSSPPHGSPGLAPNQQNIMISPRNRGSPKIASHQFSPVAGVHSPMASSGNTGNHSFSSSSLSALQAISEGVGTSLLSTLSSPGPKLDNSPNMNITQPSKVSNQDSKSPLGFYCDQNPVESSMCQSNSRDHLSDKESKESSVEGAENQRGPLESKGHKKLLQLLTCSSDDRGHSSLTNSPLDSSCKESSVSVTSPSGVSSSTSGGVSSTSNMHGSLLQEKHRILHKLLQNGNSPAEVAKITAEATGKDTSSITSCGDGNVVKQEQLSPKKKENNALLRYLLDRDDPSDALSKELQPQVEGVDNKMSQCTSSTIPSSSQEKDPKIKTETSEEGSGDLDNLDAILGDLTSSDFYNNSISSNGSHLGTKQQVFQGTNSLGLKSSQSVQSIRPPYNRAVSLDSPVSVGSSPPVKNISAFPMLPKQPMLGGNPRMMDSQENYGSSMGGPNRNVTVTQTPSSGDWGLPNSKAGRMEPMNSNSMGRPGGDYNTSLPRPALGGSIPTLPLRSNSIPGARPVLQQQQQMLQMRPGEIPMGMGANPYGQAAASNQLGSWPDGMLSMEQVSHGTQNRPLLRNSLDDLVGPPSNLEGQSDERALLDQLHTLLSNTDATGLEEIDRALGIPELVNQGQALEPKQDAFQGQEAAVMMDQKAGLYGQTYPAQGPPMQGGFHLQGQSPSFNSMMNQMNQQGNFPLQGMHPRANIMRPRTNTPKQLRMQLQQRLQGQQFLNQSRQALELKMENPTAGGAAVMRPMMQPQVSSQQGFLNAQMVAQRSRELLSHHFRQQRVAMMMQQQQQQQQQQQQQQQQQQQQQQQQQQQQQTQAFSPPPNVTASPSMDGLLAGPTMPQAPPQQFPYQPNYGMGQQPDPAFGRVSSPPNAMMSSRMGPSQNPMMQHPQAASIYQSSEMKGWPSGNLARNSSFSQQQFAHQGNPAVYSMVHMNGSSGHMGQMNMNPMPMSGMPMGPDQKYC

[2] = test system: transactivating tegument protein VP16 (Human herpesvirus 1), Gal4-VP16 luciferase reporter; assay: VP16 transactivation inhibitors, counter-screen for SRC3 inhibitor project, cell-based, luminescence, high throughput (AID 588794; in the data active means inhibition above about 30%); conditions: mammalian cells, VP16-driven luciferase reporter luminescence; at 3.6 µM; stronger effect = higher value
[3] = StAR promoter reporter inhibitors, counter-screen for LRH-1 inverse agonist project, cell-based, luminescence, high throughput (AID 651611; in the data active means inhibition above about 28%); conditions: StAR promoter luciferase reporter counterscreen, at 3.6 µM, stronger effect = higher value
[4] = biological target: Nuclear receptor subfamily 5 group A member 2 (Homo sapiens) (UniProt O00482); assay: LRH-1 (NR5A2) inverse agonists, retest, confirmation, cell-based, luminescence (AID 651613; in the data active means inhibition above about 42%;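 further: HEK293T cells co-transfected with LRH-1 and StAR promoter luciferase reporter; 0% = vehicle wells and 100% = parental cells lacking receptor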); conditions: cell-based LRH-1 luciferase reporter, inverse agonism; at 3.6 µM; stronger effect = higher value
Sequence of Nuclear receptor subfamily 5 group A member 2 (Homo sapiens) (O00482 whole entry, looked up): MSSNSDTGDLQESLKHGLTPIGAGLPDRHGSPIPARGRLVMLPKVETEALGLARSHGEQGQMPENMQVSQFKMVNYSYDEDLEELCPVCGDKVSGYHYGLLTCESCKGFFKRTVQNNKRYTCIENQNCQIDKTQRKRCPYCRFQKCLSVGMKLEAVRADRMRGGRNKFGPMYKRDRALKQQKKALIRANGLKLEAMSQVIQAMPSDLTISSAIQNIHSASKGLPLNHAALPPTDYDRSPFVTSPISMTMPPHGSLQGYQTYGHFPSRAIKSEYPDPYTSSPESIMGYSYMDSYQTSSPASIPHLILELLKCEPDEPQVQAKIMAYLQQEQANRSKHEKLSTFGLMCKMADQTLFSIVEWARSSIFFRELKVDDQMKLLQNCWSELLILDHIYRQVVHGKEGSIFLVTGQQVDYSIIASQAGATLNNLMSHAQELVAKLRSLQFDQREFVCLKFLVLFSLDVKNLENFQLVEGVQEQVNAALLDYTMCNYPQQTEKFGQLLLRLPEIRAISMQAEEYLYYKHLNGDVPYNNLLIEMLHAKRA

[5] = biological target: Steroidogenic factor 1 (Homo sapiens) (UniProt Q13285); assay: SF1 (NR5A1) inverse agonists, counter-screen for LRH-1 inverse agonist project, cell-based, luminescence, high throughput (AID 651614); conditions: cell-based SF1 luciferase reporter, at 3.6 µM, stronger effect = higher value;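 further: cells cotransfected with StAR promoter reporter and SF1 expression vector; 0% = vehicle on cells with receptor and 100% = vehicle on cells lacking receptor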
Sequence of Steroidogenic factor 1 (Homo sapiens) (Q13285 whole entry, looked up, the tested form may be a part): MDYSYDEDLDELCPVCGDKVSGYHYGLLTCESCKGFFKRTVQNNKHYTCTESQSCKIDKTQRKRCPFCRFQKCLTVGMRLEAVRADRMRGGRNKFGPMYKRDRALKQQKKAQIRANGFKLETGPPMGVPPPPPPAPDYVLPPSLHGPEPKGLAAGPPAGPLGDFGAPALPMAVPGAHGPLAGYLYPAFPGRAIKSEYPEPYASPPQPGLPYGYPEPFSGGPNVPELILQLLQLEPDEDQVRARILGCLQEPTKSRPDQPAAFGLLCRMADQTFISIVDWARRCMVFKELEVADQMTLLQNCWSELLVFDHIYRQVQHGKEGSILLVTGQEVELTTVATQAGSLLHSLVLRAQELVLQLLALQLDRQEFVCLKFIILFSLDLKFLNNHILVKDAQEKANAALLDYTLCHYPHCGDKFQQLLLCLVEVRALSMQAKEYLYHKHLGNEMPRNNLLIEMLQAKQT

[6] = VP16 transactivation reporter inhibitors, counter-screen for LRH-1 inverse agonist project, cell-based, luminescence, high throughput (AID 651615; in the data active means inhibition above about 33%); conditions: Gal4-VP16 luciferase reporter cells, at 3.6 µM, stronger effect = higher value

Measured: inhibition

C[C@H]1CCC/C=C/[C@@H]2C[C@H](O)C[C@H]2[C@H](O)[C@H](S(=O)c2ccc(O)cc2)CC(=O)O1 (stereo partly specified)
active: [1] 71.7% | [2] 77.6% | [3] 77.7% | [4] 84.4% | [5] 76.6% | [6] 77.6%

O=C(Nc1sc2c(c1C(=O)O)CCCCC2)c1ccccc1
inactive: [1] -1.12% | [2] 24.2% | [3] 1.22%
active: [4] 57% | [5] 59% | [6] 53.1%

Nc1cc(Cc2ccccc2)ccc1O
inactive: [1] -9.82% | [2] -12.4% | [3] 9.01% | [4] 25.7% | [5] 33.2% | [6] -10.3%

CN(c1ccccc1)S(=O)(=O)c1cccc(C(=O)OCC(=O)Nc2ccc(C(N)=O)cc2)c1
inactive: [1] 6.76% | [2] -5.87% | [3] 16.5% | [4] 1.26% | [5] 10% | [6] -16.3%

C[n+]1c2n(c3ccccc31)N=C(c1ccc(-c3ccccc3)cc1)CS2
active: [2] 52.8% | [3] 32.7% | [4] 87.7% | [5] 78.2% | [6] 72.8%
inactive: [1] 36.6%

CCOC(=O)c1sc(N(Cc2ccccc2)C(=O)COC(=O)c2ccc(O)cc2)nc1C
inactive: [3] -92.1%
active: [1] 69.3% | [2] 37.4% | [4] 55.2% | [5] 61.2% | [6] 37.1%

CCNc1nc(NC(C)(C)C)nc(SC(C(C)=O)C(C)=O)n1
inactive: [1] 23.3%
active: [2] 32% | [3] 60.2% | [4] 72.4% | [5] 64.2% | [6] 49.4%

c1ccc(-c2csc3ncnc(NCC4COc5ccccc5O4)c23)cc1 (stereo unspecified)
active: [2] 53% | [3] 34.8% | [4] 57.8% | [5] 62.5% | [6] 60.4%
inactive: [1] 8.5%

COc1cc(N(C)C)ccc1C=c1c2ccccc2n2c1cc(-c1ccccc1)[n+]2C
active: [1] 57.7% | [2] 67.2% | [3] 56.9% | [4] 109% | [5] 87.4% | [6] 92.5%

COc1ccc(OC)c2nc3c(C(=O)NCCN(C)C)cccc3nc12
active: [2] 65% | [3] 53.2% | [4] 77.8% | [5] 70.5% | [6] 75.7%
inactive: [1] -25.8%

Cn1nccc1C(=O)NC1CCCc2c1cnn2-c1ccc(C(C)(C)C)cc1 (stereo unspecified)
active: [2] 49.3% | [3] 42.5% | [4] 63.5% | [5] 69.7% | [6] 58.2%
inactive: [1] 15%

COc1ccc(-c2n(CC(=O)OC3CC(C)CCC3C(C)C)c3ccccc3[n+]2C)cc1 (stereo unspecified)
active: [1] 57.5% | [2] 61.3% | [3] 59.1% | [4] 110% | [5] 79.5% | [6] 92.9%

COc1cc2c(c(OC)c1OC)-c1ccc(SC)c(=O)cc1C(NC=O)CC2 (stereo unspecified)
active: [1] 44.5% | [3] 67% | [4] 65.8% | [5] 69.7% | [6] 54.5%
inactive: [2] 15.7%

CCN1/C(=C/c2ccc3cc(C)ccc3[n+]2CC)Sc2cc(C)ccc21
inactive: [1] 26.1%
active: [2] 64% | [3] 39.8% | [4] 108% | [5] 75.6% | [6] 83.3%

COc1ccc(OC)c(NC(=O)c2nnn(Cc3ccccc3C)c2N)c1
inactive: [1] 4.83% | [3] 20.2%
active: [2] 29.9% | [4] 44.5% | [5] 52.9% | [6] 57.3%

Cc1ccc(S(=O)(=O)Nc2cc(Cl)c(O)c3ncccc23)cc1
inactive: [1] 28.2% | [2] 24.5%
active: [3] 48.1% | [4] 72.1% | [5] 62.2% | [6] 62%

CCN(CC)c1ccc(/C=N/NC(=O)c2c(Cl)cnn2C)c(O)c1
active: [1] 64.2% | [2] 72.8% | [3] 83% | [4] 96.4% | [5] 79.9% | [6] 60.9%

Cc1cc(C(=O)NC2CCCc3c2cnn3-c2ccc(C)c(C)c2)n(C)n1 (stereo unspecified)
inactive: [1] 21.1%
active: [2] 52.5% | [3] 33.4% | [4] 62% | [5] 57.4% | [6] 67.1%

COc1ccc(-c2cn(-c3ccccc3)c3[n+]2CCS3)cc1
active: [2] 35.4% | [4] 61.1% | [5] 60.6% | [6] 45.1%
inactive: [1] 15.7% | [3] 18.2%

CCOc1ccc(-n2c(-c3ccccc3)c[n+]3c2CCCCC3)cc1
inactive: [1] 28.7%
active: [2] 52.4% | [3] 29.9% | [4] 90.5% | [5] 72.3% | [6] 66.2%

CCCCCc1ccc(OCCCC[n+]2ccccc2)c(CCCCC)c1
active: [4] 41.8% | [6] 42.3%
inactive: [1] 20.9% | [2] 20.9% | [3] 3.96% | [5] 37.9%
